According to PubChem BioAssay:
Calls of active or inactive are those of the source.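 Rule for the calls, unless noted: active = inhibition above 20% together with a positive visual image hit; inconclusive = visual image hit but inhibition not above 20%; inactive = no visual image hit.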

What was measured:
[1] = inhibitors of TNFa-induced NFkB p65 translocation, primary screen, imaging, HUVEC, MLSMR starter and 10KST1 sets (AID 438); settings: HUVEC TNFa-induced p65 nuclear translocation; cell count: measured here: nuclei count (cytotoxicity indicator), at 2.08 µM; inhibition: at 2 µM, stronger effect = higher value, 0% TNFa-plus-vehicle, 100% no-TNFa wells;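 note: compound added about 3h40 before a 20 min TNFalpha stimulation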;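 for inhibition: signal is the nuclear over cytoplasmic p65 intensity ratio per well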
[2] = inhibitors of mutant huntingtin aggregation, primary screen, imaging, exon1htt(103Q)mCFP cells, high-content imaging (AID 483;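 active = visual image review flags a hit and inhibition of aggregation exceeds 20%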;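 note: compound exposure lasted 3 days before fixation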;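 for nuclei count: percent of the per-plate median nuclei count of sample wells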); settings: exon1htt(103Q)mCFP cell line, aggregate imaging, at 2 µM; inhibition of aggregation: stronger effect = higher value; nuclei count: measured here: cell count, toxicity
[3] = inhibitors of E-selectin induction by TNFa, primary screen, imaging, HUVEC, immunofluorescence, MLSMR starter and 10KST1 sets (AID 487;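 active = visually confirmed hit in the image check and inhibition above 20%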;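 for inhibition: signal is fraction of cell area covered by stained E-selectin grains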;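 for nuclei count: 100% = median nuclei count of all wells on the same plate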); settings: HUVEC TNFalpha-induced E-selectin immunofluorescence imaging, at 2 µM; inhibition: stronger effect = higher value; nuclei count: measured here: cell number, toxicity
[4] = biological target: Voltage-gated potassium channel subunit beta-2 (Rattus norvegicus) (UniProt P62483); experiment: KvBeta enzyme negative modulators, primary screen, biochemical, NADPH fluorescence (AID 622;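 active = fluorescence slope higher than the sample average by over 3 SD, cut at about -0.22 in these data, passing the limit was not always enough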;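 note: slope of raw intensity against log time taken from 70 to 1610 s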); settings: recombinant KvBeta, 4-cyanobenzaldehyde reduction, at 10 µM, stronger effect = higher value
Sequence of Voltage-gated potassium channel subunit beta-2 (Rattus norvegicus) (P62483 whole entry, looked up): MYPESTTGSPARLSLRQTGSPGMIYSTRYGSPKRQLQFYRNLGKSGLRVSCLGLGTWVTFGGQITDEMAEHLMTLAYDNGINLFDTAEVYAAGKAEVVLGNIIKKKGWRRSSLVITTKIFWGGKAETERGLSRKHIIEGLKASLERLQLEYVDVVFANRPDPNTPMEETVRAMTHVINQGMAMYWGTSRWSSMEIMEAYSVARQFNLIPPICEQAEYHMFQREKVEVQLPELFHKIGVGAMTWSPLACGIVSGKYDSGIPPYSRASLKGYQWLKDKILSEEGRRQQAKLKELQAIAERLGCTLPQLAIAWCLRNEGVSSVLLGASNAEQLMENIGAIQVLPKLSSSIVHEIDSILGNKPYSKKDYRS

[5] = biological target: Voltage-gated potassium channel subunit beta-2 (Rattus norvegicus) (UniProt P62483); experiment: KvBeta positive modulators, primary screen, biochemical, NADPH fluorescence (AID 623;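 active = NADPH fluorescence slope more negative than the mean of all samples by about 3 SD, 99.7% confidence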;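 note: fluorescence intensity change per second fitted from 20 to 320 s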); settings: Recombinant KvBeta, NADPH fluorescence decrease slope, 10 min; at 10 µM; stronger effect = lower value
[6] = biological target: Alpha-2C adrenergic receptor (Homo sapiens) (UniProt P18825); experiment: modulators of alpha2C/GIRK thallium flux, primary screen, cell-based, HEK293 alpha2C/GIRK1/2 (AID 624;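 active = fluorescence slope after compound addition differing from the mean of all screened samples at 99.7% confidence, in either direction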;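 note: slope of fluorescence ratio to pre-addition baseline per second over 15 to 24 s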); settings: thallium flux BTC fluorescence, at 10 µM, actives lie on both sides
Sequence of Alpha-2C adrenergic receptor (Homo sapiens) (P18825 whole entry, looked up): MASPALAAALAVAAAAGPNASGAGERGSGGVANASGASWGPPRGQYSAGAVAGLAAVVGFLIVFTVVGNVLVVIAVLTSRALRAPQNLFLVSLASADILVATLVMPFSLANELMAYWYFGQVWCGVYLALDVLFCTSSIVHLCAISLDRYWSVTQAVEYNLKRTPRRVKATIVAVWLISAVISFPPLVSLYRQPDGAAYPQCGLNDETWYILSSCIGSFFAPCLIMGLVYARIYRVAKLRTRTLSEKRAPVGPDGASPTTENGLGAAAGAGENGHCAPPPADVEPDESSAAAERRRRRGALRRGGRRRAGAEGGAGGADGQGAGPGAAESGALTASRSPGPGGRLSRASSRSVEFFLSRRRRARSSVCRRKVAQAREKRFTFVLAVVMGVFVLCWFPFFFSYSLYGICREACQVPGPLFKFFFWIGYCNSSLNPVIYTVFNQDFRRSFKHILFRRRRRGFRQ

[7] = inhibitors of Sendai virus-induced IRF3 signaling, primary screen, TLR/RLR signaling modifier project, cell-based, Sendai virus stimulus, luciferase, 10K MLSCN set (AID 602276;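 active = inhibition at or above 50% at 10 µM; inactive = inhibition below 50%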;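 note: firefly luciferase from ISG56 promoter only with Renilla not read in this screen; 0% = Sendai virus plus DMSO and 100% = medium plus DMSO without virus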); settings: HEK293 RL24 IRF3 luciferase reporter, at 10 µM, stronger effect = higher value
[8] = inhibitors of poly I:C-induced TLR3 signaling, primary screen, cell-based, poly I:C stimulus, luciferase, 10K MLSCN set (AID 602277;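 active = inhibition of the reporter signal at or above 50%; inactive = inhibition below 50%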); settings: HEK293-TLR3 RL24 IRF3 luciferase reporter, at 10 µM, stronger effect = higher value

| Compound | cell count [1] | inhibition [1] | inhibition of aggregation [2] | nuclei count [2] | inhibition [3] | nuclei count [3] | fluorescence slope [4] | NADPH fluorescence slope [5] | slope [6] | inhibition [7] | inhibition [8] |
| --- | --- | --- | --- | --- | --- | --- | --- | --- | --- | --- | --- |
| O=C(NCc1cccs1)C1CCCN(c2ncccn2)C1 (stereo not given) | 404 | -3% (inactive) | 13.4% (inactive) | 96.8% | -10.2% (inactive) | 123% | -0.5 (inactive) | -1.3e-05 (inactive) | 0.00547 (inactive) | 12.7% (inactive) | 9.11% (inactive) |
| COc1ccccc1CC1(C)NC(=O)N(CC(=O)Nc2cc(C)on2)C1=O (stereo not given) | 471 | -14.8% (inactive) | 14.1% (inactive) | 88.8% | -28.8% (inactive) | 158% | -0.598 (inactive) | -2.5e-05 (inactive) | 0.006 (inactive) | 9.53% (inactive) | 16.4% (inactive) |
| CC(C)CNc1oc(-c2ccc(F)cc2)nc1C#N | 696 | -2.9% (inactive) | -21% (inactive) | 108% | -41.9% (inactive) | 118% | -0.543 (inactive) | -5e-06 (inactive) | 0.00664 (inactive) | -4.19% (inactive) | 2.46% (inactive) |
| C=CCn1c(COc2ccccc2)nnc1SCC(=O)C(C)(C)C | 733 | 0.9% (inactive) | -8.3% (inactive) | 102% | 7.8% (inactive) | 98.4% | -0.449 (inactive) | -3.9e-05 (inactive) | 0.00312 (inactive) | 3.19% (inactive) | 22.7% (inactive) |
| Cc1cccc(OCCCc2c(C)n[nH]c2C)c1 | 348 | 2.2% (inactive) | 7.5% (inactive) | 98.5% | -10% (inactive) | 118% | -0.501 (inactive) | 6.9e-05 (inactive) | 0.00319 (inactive) | -15.1% (inactive) | -15.9% (inactive) |
| Cn1nnnc1SCC(=O)NC1CCCCC1 | 228 | 3.4% (inactive) | 20% (inactive) | 84.3% | -0.8% (inactive) | 79.2% | -0.432 (inactive) | 4.4e-07 (inactive) | 0.00705 (inactive) | 5.19% (inactive) | 19.8% (inactive) |
| Cn1c(SCC(=O)Nc2ccc3c(c2)oc2ccccc23)nnc1-c1ccccc1 | 403 | -1.1% (inactive) | 4.5% (inactive) | 96.1% | -52.8% (inactive) | 109% | -0.515 (inactive) | -0.000134 (active) | 0.0032 (inactive) | -1.19% (inactive) | -25.5% (inactive) |
| O=C(C1CCCN(S(=O)(=O)c2cccs2)C1)N1CCc2ccccc2C1 (stereo not given) | 668 | -3.6% (inactive) | -29.8% (inactive) | 119% | -53.2% (inactive) | 109% | -0.586 (inactive) | -5.1e-05 (inactive) | 0.0027 (inactive) | 13.1% (inactive) | 14.2% (inactive) |
| O=C(Nc1ccc2c(c1)OCCO2)C1CCCN1S(=O)(=O)c1cccc2cccnc12 (stereo not given) | 743 | 4.4% (inactive) | 4.5% (inactive) | 128% | -42.2% (inactive) | 106% | -0.537 (inactive) | -4.4e-05 (inactive) | 0.00567 (inactive) | 3.98% (inactive) | 22.9% (inactive) |
| Cn1nc(C(=O)N2CCOCC2)c2ccccc2c1=O | 321 | 5.2% (inactive) | 12.2% (inactive) | 109% | -79.4% (inactive) | 130% | -0.43 (inactive) | -3.1e-05 (inactive) | 0.00337 (inactive) | 9.89% (inactive) | 32% (inactive) |
| Cc1cc(C)cc(NC(=O)CCNS(=O)(=O)c2ccc3c(c2)oc(=O)n3C)c1 | 755 | -14.1% (inactive) | -14.6% (inactive) | 120% | -79.9% (inactive) | 100% | -0.601 (inactive) | -3.2e-05 (inactive) | 0.00584 (inactive) | 20.7% (inactive) | 22.7% (inactive) |
| CCc1nnc(NC(=O)CN2CCN(c3ccccc3OC)CC2)s1 | 287 | 6.2% (inactive) | -10% (inactive) | 102% | 3.6% (inactive) | 97.4% | -0.616 (inactive) | -2e-05 (inactive) | 0.00643 (inactive) | 7.27% (inactive) | 27.9% (inactive) |
| COc1cc2c(C)nc(C)c(C#N)c2cc1OC | 709 | -23.3% (inactive) | -17.8% (inactive) | 85.6% | -12.4% (inactive) | 124% | -0.481 (inactive) | -4.4e-05 (inactive) | 0.00598 (inactive) | 2.98% (inactive) | 2.54% (inactive) |
| COc1ccccc1NC(=O)CSC1CC(=O)N(c2ccc3c(c2)OCO3)C1=O (stereo not given) | 685 | -3.4% (inactive) | -2.5% (inactive) | 95.7% | -109% (inactive) | 122% | -0.622 (inactive) | 2.7e-05 (inactive) | 0.00433 (inactive) | 17.9% (inactive) | 21.8% (inactive) |
| O=C(Nc1ccc(N2CCOCC2)cc1)c1cc2ccccc2o1 | 775 | -1.9% (inactive) | 7.2% (inactive) | 106% | -29.4% (inactive) | 97.9% | -0.479 (inactive) | 1.9e-05 (inactive) | 0.003 (inactive) | -72.9% (inactive) | -187% (inactive) |
| O=C(CSc1nnnn1-c1ccccc1)c1cc2ccccc2oc1=O | 788 | -8.3% (inactive) | -9.6% (inactive) | 124% | -39.8% (inactive) | 117% | -0.647 (inactive) | -1.4e-05 (inactive) | 0.00672 (inactive) | 1.78% (inactive) | -14.1% (inactive) |
| Clc1ccc(CSc2nnc(Cn3cnc4ccccc43)o2)cc1 | 618 | -2.5% (inactive) | 20.9% (inactive) | 72.2% | -1.1% (inactive) | 98.2% | -0.48 (inactive) | -1.4e-05 (inactive) | 0.00613 (inactive) | -20.9% (inactive) | -27.5% (inactive) |
| COC(=O)Nc1sc2c(c1C(N)=O)CCCCCC2 | 522 | 2% (inactive) | 18.9% (inactive) | 95.2% | -53.8% (inactive) | 92% | -0.509 (inactive) | -5.2e-05 (inactive) | 0.00644 (inactive) | 5.06% (inactive) | 17.8% (inactive) |
| CCOc1ccccc1OCCCCN1CCCC1 | 608 | 10.2% (inactive) | 15.7% (inactive) | 100% | -99% (inactive) | 122% | -0.47 (inactive) | -5.2e-06 (inactive) | 0.00972 (active) | 7.96% (inactive) | 35.8% (inactive) |
| C/C(N)=C(/C#N)C(=O)CSc1nnc(Nc2c(C)cccc2C)s1 | 354 | 13.1% (inactive) | 8.1% (inactive) | 70.3% | -30.9% (inactive) | 119% | -0.586 (inactive) | -5.6e-05 (inactive) | 0.00543 (inactive) | 6.86% (inactive) | 2.86% (inactive) |
